# Experimental data published in PubChem BioAssay AID434970 (Sanford-Burnham Center for Chemical Genomics, 2010).
# Hit rate of the full screen: of about 11,000 compounds, about 310 (2.8%) were called active. No stated cut-off is given here; in the data, active means activity change below about -85%; inactive means the rest. What follows is part of a selection rich in actives, with near analogues and random picks from the rest.
# System: intestinal alkaline phosphatase [Mus musculus]
# Experiment: mouse intestinal phosphatase enzyme activation – biochemical, luminescence, single concentration, confirmation (AID 434970)
# Conditions: purified mouse IAP, CDP-Star luminescence, 30 min, at 10 µM; activation factor: measured here: IAP activation factor, stronger effect = higher value; activity change, negative = activation: stronger effect = lower value
SMILES,activation factor,"activity change, negative = activation"
S=c1[nH]nc(CSc2nc3ccccc3s2)n1Cc1ccccc1,1.1,-10.1% (inactive)
COc1ccc(C(c2nnnn2CS(=O)(=O)c2ccc(C)cc2)N2CCN(c3ncccn3)CC2)cc1 (stereo not given),0.922,7.75% (inactive)
COc1cccc(N=c2oc3ccc(OC)cc3cc2-c2nc3ccccc3[nH]2)c1,1.03,-2.7% (inactive)
CCCn1c(Nc2ccccc2C)nc2ccccc21,0.988,1.25% (inactive)
COc1ccc(C2CC(c3ccccc3C(F)(F)F)=NN2c2ccc(S(N)(=O)=O)cc2)cc1 (stereo not given),2.21,-121% (active)
COc1ccccc1CNC(=O)Cn1cccc1,0.944,5.65% (inactive)
Cc1cc(C)cc(NC(=O)Nc2ccc(N3CCCCC3)cc2)c1,1.16,-15.9% (inactive)
COc1ccc(CNC(=O)C[C@H]2C[C@H](C(=O)N3CCOCC3)[C@@]3(C)c4[nH]c5cc(CCC(=O)N(C)C)ccc5c4CCN3C2=O)cc1OC,1.08,-8.2% (inactive)
COc1cc2c(cc1NC(=O)Nc1ccc(C)cc1)oc1ccccc12,1.18,-18.4% (inactive)
CC(C)c1ccc(NC(=S)NC2CCCCCC2)cc1,1.39,-38.9% (inactive)
CC1(C)N=C(N)NC(Nc2ccccc2)=N1,1.04,-4% (inactive)
CCc1cc(Cn2nc(-c3ccccc3)cc2C(=O)NCc2cccc(Br)c2)on1,2.8,-180% (active)
COc1cccc(CN(CC(=O)NC2CCCC2)C(=O)Cn2nnc(-c3cccs3)n2)c1,1.07,-7.3% (inactive)
CC[C@H](C)[C@@H](C(=O)NCCCCCCCCCCC(=O)N1CCN(C(=O)OC(C)(C)C)CC1)n1cc(CCCCCNC(=O)OC(C)(C)C)nn1,1.52,-51.8% (inactive)
CCOc1ccccc1NC(=O)C1CCCN(C(=O)Nc2ccccc2)C1 (stereo not given),0.961,3.9% (inactive)
O=c1oc2cc(OCc3ccc([N+](=O)[O-])cc3)ccc2c2c1CCCC2,0.909,9.15% (inactive)
Nc1c(C(=O)NCCc2ccccc2)nnn1Cc1ccc(Cl)cc1,1.1,-9.55% (inactive)
O=C(NCCCn1ccnc1)Nc1cccc(Cl)c1,1.23,-23.4% (inactive)
Cc1cccc(C2=NN(c3ccccc3)[C@H](CO)[C@H]2c2ccccc2)c1,2.07,-107% (active)
N#CCc1ccc(NC(=O)Nc2cccc3ccccc23)cc1,1.89,-89.1% (inactive)
CCOC(=O)CNC(=O)Nc1cccc(Cl)c1C,1.04,-4.45% (inactive)
O=C(Nc1cccc(Cl)c1)Nc1cc(S(=O)(=O)N2CCCCC2)ccc1Cl,2.08,-108% (active)
Cn1nc(OC(=O)Nc2cccc(Cl)c2)cc1C(F)(F)F,2.51,-151% (active)
O=C(NCCc1ccccc1)c1nc2nc(-c3cccs3)cc(C(F)(F)F)n2n1,0.956,4.4% (inactive)
COCCNC(=O)Cn1c(=O)n(Cc2ccco2)c(=O)c2ccccc21,1.06,-6.35% (inactive)

SMILES,activation factor,"activity change, negative = activation"
COC(=O)Nc1ccc2c(c1)OCO2,0.903,9.6% (inactive)
Cc1ccc(NC(=O)C2CC(=O)n3c(nc4ccccc43)N2)cc1C (stereo not given),2.2,-120% (active)
CC(=O)OC(C(=O)NC1CCCCC1)c1cccc(C)c1 (stereo not given),1.04,-4.4% (inactive)
O=C(NCCCCc1ccccc1)NC[C@@H]1CC[C@@H](Cc2ccc(-c3ccccc3)cc2)O1,4.44,-344% (active)
O=C(NCC1CCN(Cc2ccccc2Cl)CC1)Nc1cccc(Cl)c1,1.77,-77.5% (inactive)
C[C@H]1CN([C@@H](C)CO)C(=O)c2cc(NC(=O)Nc3cccc4ccccc34)ccc2O[C@@H]1CN(C)Cc1ccc(-c2ccccc2)cc1,2.14,-114% (active)
O=C(C[C@H]1C[C@H](C(=O)N2CCCCC2)[C@@]2(CCc3ccccc3)c3[nH]c4ccc(Cl)cc4c3CCN2C1=O)NCc1cccc(C(F)(F)F)c1,1.15,-15% (inactive)
Cc1cccc(NC(=S)NC(C)CCc2ccccc2)c1 (stereo not given),1.15,-14.6% (inactive)
CCOc1ccc(NC(=O)Nc2cc(OCC(F)(F)F)cc(OCC(F)(F)F)c2)cc1,2.08,-108% (active)
O=[N+]([O-])c1ccc2n[nH]nc2c1,1.02,-2.4% (inactive)
COc1ccc(C(=O)Nc2cccc(C(C)=O)c2)c(OC)c1OC,0.951,4.95% (inactive)
O=C(Nc1ccc(S(=O)(=O)N2CCOCC2)cc1)C1CCCCC1,0.984,1.6% (inactive)
C=CCONC(=O)Cc1ccccc1,1.1,-9.55% (inactive)
Nc1ncnc2c1ncn2[C@@H]1O[C@H](CNS(=O)(=O)c2cc(S(=O)(=O)c3ccccc3)cs2)[C@@H](O)[C@H]1O,1.08,-7.65% (inactive)
O=C(NCc1ccc2c(c1)OCO2)C1CCCN1C(=O)Nc1cccc(Cl)c1 (stereo not given),1.03,-2.95% (inactive)
O=C(O)c1ccccc1NC(=S)NC(NC(=O)c1ccccc1[N+](=O)[O-])C(Cl)(Cl)Cl (stereo not given),0.83,17% (inactive)
O=C(Nc1ccc(Cl)cc1)C1CCN(C(=O)NC2CCCCC2)CC1,0.914,8.6% (inactive)
COc1cccc(NC(=S)NC2CC3CCCC(C2)N3CC(C)C)c1 (stereo not given),1.72,-71.5% (inactive)
C#CCOCCOCCOCCNc1nc(N2CCN(C(=O)CCCCCCCCCCNC(=O)[C@H]([C@@H](C)CC)n3cc(CCCCCN)nn3)CC2)nc(N2CCN(C(=O)CCCCCCCCCCNC(=O)[C@H]([C@@H](C)CC)n3cc(CCCCN=C(N)N)nn3)CC2)n1,15.6,-1460% (active)
CC1CN(c2nc3c(c(=O)n(Cc4ccc(Cl)c(Cl)c4)c(=O)n3C)n2C)CC(C)O1 (stereo not given),1.01,-0.8% (inactive)
Cn1c(=O)cc(SCC(=O)Nc2cccnc2)c2ccccc21,0.952,4.8% (inactive)
CCOCCCNC(=O)C(C)NS(=O)(=O)c1ccc(C)cc1 (stereo not given),0.903,9.65% (inactive)
Cc1cc(Br)cc2c1NC(=O)C2(c1c(C)n(C)n(-c2ccccc2)c1=O)c1c(C)n(C)n(-c2ccccc2)c1=O,1.02,-2.5% (inactive)
COc1ccc(C2CC(c3ccc(Cl)cc3)=NN2c2ccc(S(N)(=O)=O)cc2)cc1 (stereo not given),1.6,-59.8% (inactive)
Cc1ccc(S(=O)(=O)N(C)C[C@@H]2Oc3ccc(NC(=O)Nc4cccc5ccccc45)cc3C(=O)N([C@H](C)CO)C[C@H]2C)cc1,2.13,-113% (active)

SMILES,activation factor,"activity change, negative = activation"
CCOC(=O)c1cnn(-c2ccc(Cl)cc2)c1C1CCN(C(=O)OC(C)(C)C)CC1,1.12,-12.1% (inactive)
O=C(Nc1ccc2c(c1)OCCO2)C1CCN(S(=O)(=O)c2cccc3nsnc23)CC1,0.988,1.25% (inactive)
Cc1ccc(N2C(=O)/C(=C/c3ccco3)SC2=S)cc1,0.396,60.5% (inactive)
CC(CN1CCN(C)CC1)OC(=O)c1ccc(Cl)cc1 (stereo not given),0.929,7.05% (inactive)
Cc1ccc(S(=O)(=O)C2CCOC2=O)cc1 (stereo not given),0.793,20.7% (inactive)
Cc1onc(-c2ccccc2)c1NC(=O)Nc1ccc(OC(F)F)cc1,1.48,-47.9% (inactive)
Cc1ccc(NC(=S)NC(NC(=O)c2ccccc2C)C(Cl)(Cl)Cl)c(C)c1 (stereo not given),3.11,-211% (active)
Cn1c(=O)c2c(nc(NC3CCCCC3)n2CC(O)COc2ccccc2)n(C)c1=O (stereo not given),1.01,-0.8% (inactive)
COc1cccc(NC(=O)Nc2cccn(Cc3ccccc3)c2=O)c1,1.01,-1.1% (inactive)
COc1ccc(CN2CCC(n3nccc3NC(=O)CCc3ccccc3)CC2)c(C)c1C,1.6,-60% (inactive)
COc1ccc(N2C(=O)CCC(C(=O)NCc3cccnc3)C2c2ccc(OC)c(OC)c2)cc1 (stereo not given),0.977,2.3% (inactive)
Cc1ccc2[nH]c(=O)c(C(c3nnnn3CC3CCCO3)N3CCCc4ccccc43)cc2c1 (stereo not given),0.398,60.2% (inactive)
CC(Sc1nc2ccccc2n1C)C(=O)NC(c1ccccc1)c1ccccc1 (stereo not given),0.982,1.75% (inactive)
CCOC(=O)Cc1cc(=O)n(-c2nc3ccccc3s2)[nH]1,0.806,19.4% (inactive)
COc1ccc(CN2CC[C@H]3C=CC[C@@H](C(=O)Nc4ccc(Cl)c(C(F)(F)F)c4)[C@H]3C2=O)cc1OC,2.85,-185% (active)
CCn1nc(C(=O)Nc2cccc(C(F)(F)F)c2)c(Cl)c1Cl,0.952,4.85% (inactive)
COc1cccc(NC(=O)NC2CCCc3ccccc32)c1 (stereo not given),2.74,-174% (active)
COc1ccc(CNC(=S)Nc2cccc(Cl)c2)cc1,1.25,-24.7% (inactive)
CCc1cccc(CC)c1NC(=O)CSc1nc2ccc(N3C(=O)C4C5C=CC(C5)C4C3=O)cc2s1 (stereo not given),0.959,4.1% (inactive)
C=CCn1c(=O)c2ccccc2n2c(Sc3nnnn3-c3ccccc3)nnc12,1,-0.35% (inactive)
COc1ccccc1CNC(=O)C1(NC(=O)Nc2ccc(C)cc2)CCCCC1,3.44,-244% (active)
Cc1c(C(=O)NCC2COc3ccccc3O2)oc2ccc(S(=O)(=O)N3CCOCC3)cc12 (stereo not given),1.07,-6.7% (inactive)
Clc1ccccc1CN(Cc1ccco1)Cc1nnnn1C1CCCC1,1.07,-7.45% (inactive)
CC(C)n1cc(CN2CCC(C(=O)Nc3cccc(-c4cccc(Cl)c4)c3)CC2)cn1,3.97,-297% (active)
CCOc1ccc(-c2cc(CCCC(=O)NCCc3ccccc3)no2)cc1,1.07,-6.9% (inactive)
